MRP-1 activ – activates MRP-1; H69AR cells + doxorubicin, viability rescue, CellTiter-Glo; viability increase, % at 10 µM; actives 0.61% (n = 140,000); AID 799;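 active = viability gain under doxorubicin at or above a set limit, the compound median plus 3 SD, cut at about 4.7% in these data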;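 note: MRP-1 overexpressing cells given doxorubicin 25 µM after compound pretreatment; 18-22 h compound pretreatment then 72 h with doxorubicin before readout; 0% = doxorubicin-only wells and 100% = vehicle-treated cells without doxorubicin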
MRP resist rev – reverses drug resistance mediated by MRP; H69AR cells + 2 uM doxorubicin, CellTiter-Glo, 72 h; differential viability (reversal), % at 10 µM; actives 0.04% (n = 85,000); AID 602;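 active = viability drop by adding the cancer drug above about 55%, with treated viability meeting a 40% cutoff, limit read from the data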;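 note: viability without doxorubicin minus viability with 2 µM doxorubicin for each compound; larger differential means the compound sensitizes cells more to doxorubicin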
sEH activator – increases human soluble epoxide hydrolase activity; AID 717; actives 0.04% (n = 91,000); activation, % at 2 µM; purified human sEH enzymatic activity, activator screen; in the data active = activation above about 37%
Target sequence (P34913 whole entry, looked up): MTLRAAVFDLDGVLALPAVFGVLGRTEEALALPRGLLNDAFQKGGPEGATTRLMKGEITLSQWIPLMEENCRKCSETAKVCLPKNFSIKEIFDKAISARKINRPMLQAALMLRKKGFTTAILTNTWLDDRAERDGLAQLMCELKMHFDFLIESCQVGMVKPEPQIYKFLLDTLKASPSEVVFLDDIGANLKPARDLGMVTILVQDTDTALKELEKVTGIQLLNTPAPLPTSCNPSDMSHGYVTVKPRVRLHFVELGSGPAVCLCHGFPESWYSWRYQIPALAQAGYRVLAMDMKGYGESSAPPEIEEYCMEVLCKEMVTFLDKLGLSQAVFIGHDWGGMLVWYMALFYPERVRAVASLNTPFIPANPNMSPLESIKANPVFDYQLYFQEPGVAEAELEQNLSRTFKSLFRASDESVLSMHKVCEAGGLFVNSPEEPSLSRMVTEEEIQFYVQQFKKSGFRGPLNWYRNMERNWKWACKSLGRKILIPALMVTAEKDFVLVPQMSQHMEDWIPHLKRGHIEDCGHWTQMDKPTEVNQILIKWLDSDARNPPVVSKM
sdo1 growth – sdo1-depleted yeast growth rescue | actives 0.21% (n = 140,000) | S. cerevisiae sdo1-depleted JHY4D growth rescue, OD600 30 h; stronger effect = higher value; pdr5 snq2 efflux-pump mutant strain | AID 817 | z-score at 10 µM;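 active = z-score above 3 at both the 24 hr and the 30 hr optical density reads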;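 note: z-score against mean and SD of all compound wells on the same plate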
Phagocyt inh – inhibitors of macrophage phagocytosis; J774A.1 macrophage IgG-bead phagocytosis, imaging; inhibition, % at 5 µM; actives 0.07% (n = 110,000); AID 1029;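 active = inhibition above the mean of the plate negative controls plus 5 SD, cut at about 13% in these data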;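 note: phagocytic index as fraction of beads internalized from green versus red external bead signal; plate controls were DMSO negative control for no effect and cytochalasin-D positive control for full effect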
sEH inh – blocks human soluble epoxide hydrolase activity; P34913; recombinant human sEH enzymatic activity assay; inhibition, % at 2 µM; actives 0.34% (n = 91,000); AID 707; in the data active = inhibition above about 80%
The depositor's hits bear a star; / = not tested or not shown; [ ] = remark or other dose. Rows were chosen to be rich in hits. Some 1% of all compounds tested hit in one or more screens of this group.

SMILES	MRP-1 activ	MRP resist rev	sEH activator	sdo1 growth	Phagocyt inh	sEH inh
Cc1ccc(N=C(NOCc2ccc(Cl)cc2Cl)c2nonc2N)c(C)c1	-3	57*	2	0.88	0	-5
FC(F)(F)c1ccc(N2CCN(c3ncnc4c3nnn4Cc3ccccc3Cl)CC2)cc1	-1	-4	-4	-0.34	/	9
Cc1nc2cccc(C)n2c(=O)c1Cl	-2	1	-34	1.9	-2	36
Cn1c(C(=O)NCc2ccccc2)cc2oc3ccccc3c21	5.2*	13	1	-1.1	/	3
CCN(CC)S(=O)(=O)c1cccc(NC(=O)C(=O)c2c(-c3ccccc3)cc3ccccn23)c1	4	/	8	-0.75	-2	-5
Cc1ccc(CC2S/C(=C(/C#N)C(=O)NCc3ccco3)N(c3ccccc3)C2=O)cc1 (stereo unspecified)	6.6*	-33	-8	0.83	-1	7
CC1(C)CC(=O)C2=C(C1)N=c1s/c(=C/c3ccc(F)c(F)c3)c(=O)n1C2c1ccc(F)cc1 (stereo unspecified)	-2	/	37*	-2.7	0	-33
CCC1(C)Cc2c(sc3nnn(Cc4ccccc4Cl)c(=O)c23)CO1 (stereo unspecified)	8.0*	/	2	-0.95	/	0
COC(=O)C(/C=N/OCc1ccc([N+](=O)[O-])cc1)NC(=O)c1cccc(Cl)c1 (stereo unspecified)	-1	-2	-7	-1.1	-2	10
COc1ccccc1C1CN(c2ccc(F)cc2F)N=C1c1cccs1 (stereo unspecified)	1	6	38*	-0.55	1	-35
CCOc1ccc(N2CC(C(=O)OCC(=O)NCc3ccccc3)CC2=O)cc1 (stereo unspecified)	-1	/	-4	-0.47	/	7
Cc1noc(/C=C/N(C)C)c1S(=O)(=O)N1CCCC(C(=O)NCc2ccc(Cl)cc2)C1 (stereo unspecified)	4.9*	11	/	1.4	-1	/
N#Cc1cc2c(nc1SCC(=O)Nc1sc3c(c1C#N)CCC3)CCCCCC2	-2	-6	2	-1.2	-1	-3
c1cc(-c2nc3cc(Oc4ccc5oc(-c6ccncc6)nc5c4)ccc3o2)ccn1	/	23	/	/	/	/
CCOC(=O)c1sc(-c2ccccc2)cc1NC(=O)Nc1ccc([N+](=O)[O-])cc1	-3	/	/	1.7	0	/
COc1ccccc1N1CCN(C(=O)COc2ccc(Cl)cc2)CC1	6.6*	-2	/	-0.87	-1	/
CN(c1ccc(C(=O)Nc2ccccc2C(F)(F)F)cc1)S(C)(=O)=O	-1	/	-19	1.1	54*	15
COc1ccc(/C=N/NC(=O)C2c3ccccc3Oc3ccccc32)c(OC)c1	-3	/	-4	-0.16	0	4
COc1cccc(/C=N/NC(=O)C(=O)N2CCCC2)c1OC	-2	/	15	0.85	-2	-12
Cn1cc(Br)c(C(=O)NNC(=O)c2ccc(Cl)cc2)n1	6.4*	/	/	0.38	-2	/
CN1CCN(C(=S)c2ccc(-c3cccc(Cl)c3Cl)o2)CC1	0	/	/	-1.7	-5	/
Cc1cc(N2CCCC(C(=O)Nc3ccc4c(c3)CCC4)C2)n2ncnc2n1 (stereo unspecified)	-3	-12	-82	-0.78	0	82*
Cc1ccc(C)c2[nH]c(=O)c(CN(Cc3ccco3)S(=O)(=O)c3ccc4c(c3)OCCO4)cc12	5.4*	-9	-9	-1.1	-2	8
Cc1ccc(SCCC(=O)NCCSCc2ccccc2C)cc1	-1	/	-83	-1.1	4	83*
Cc1ccccc1C(=O)N1CCN(c2ccc(NC(=O)CSc3ccc(Cl)cc3)cc2)CC1	-2	/	-85	-2.4	/	86*
SMILES	MRP-1 activ	MRP resist rev	sEH activator	sdo1 growth	Phagocyt inh	sEH inh
CCC(C)c1ccc2oc(-c3ccc(NC(=O)c4ncn[nH]4)cc3)nc2c1 (stereo unspecified)	-1	-10	-4	-0.09	2	7
CCCC(=O)NCCc1cc(OC)c(OC)cc1Br	1	/	/	1.7	-6	/
COC(=O)c1ccc(-n2c(C)nc(=O)c(-c3ccccc3)c2C)cc1	4	12	-14	1.3	-1	17
COc1cccc(-c2csc(N3CCN(C(=O)NC45CC6CC(CC(C6)C4)C5)CC3)n2)c1	0	6	-81	-0.93	/	82*
Cc1ccc(O)c(/C=N/NC(=O)c2[nH]ncc2Br)c1	4.9*	/	/	0.09	6	/
CC1CCN(c2c([N+](=O)[O-])c(=O)oc3ccccc23)CC1	-1	/	/	-0.48	3	/
CN(C)C(CNC(=O)CN1C(=O)NC2(CCc3ccccc32)C1=O)c1ccco1 (stereo unspecified)	-2	17	-1	1.2	-2	2
CCc1nnc(NC(=O)C2CCCN2S(=O)(=O)c2ccc(F)cc2)s1 (stereo unspecified)	5.8*	-15	/	0.85	-2	/
CC(=O)N1CCN(c2ccc(NC(=O)COc3ccc(Cl)cc3Cl)cc2)CC1	-4	-11	-90	-0.03	0	90*
COc1ccc(C(=O)NC(=S)Nc2nc(C)c(C(=O)N(C)C)s2)cc1	0	/	-4	1	4	6
Cc1ccc(C(=O)CC(=O)COc2ccc(Cl)cc2)cc1	0	/	/	0.52	-14	/
CCc1c(C)sc(NC(=O)c2cc(CC(C)C)on2)c1C#N	8.0*	-20	-7	-0.83	/	6
COc1ccc(C2C(C(=O)Nc3cccc(C)n3)CCC(=O)N2c2ccc(OC)cc2)cc1 (stereo unspecified)	13*	13	-20	0.7	2	19
Cc1ccc(C)c(/C(O)=C2\C(=O)C(=O)N(CCCn3ccnc3)C2c2ccncc2)c1 (stereo unspecified)	7.3*	-19	-11	-0.74	/	11
CCc1ccccc1NC(=O)CN(C)C(=O)CSc1nc2cc(Cl)ccc2s1	0	/	/	-0.1	1	/
N#CC1=C(N)N(c2ccc(Br)cc2)C2=C(C(=O)CCC2)C1c1cccnc1 (stereo unspecified)	-5	59*	/	1.2	6	/
COc1ccc(N2CCN(c3oc(COc4ccc(Cl)cc4)nc3C#N)CC2)cc1	5.8*	/	/	-1	-3	/
Cc1ccc(C(C)C)c(OCc2nc(-c3nonc3N)no2)c1	6.4*	9	12	-1	0	-13
CC(/C=C1\SC(=S)N(NC(=O)c2ccc(O)cc2)C1=O)=C\c1ccccc1	7.9*	/	/	-1.5	5	/
COc1ccccc1N1CCN(C(=O)c2ccc3nc(-c4ccco4)c(-c4ccco4)nc3c2)CC1	-1	22	-3	0.08	/	1
COc1ccccc1-c1nc(C#N)c(N2CCc3ccccc3C2)o1	5.3*	12	-1	-1.4	-1	4
O=C(NCCc1ccccc1)C1CCN(c2nc3ccccc3o2)CC1	-1	18	-69	-0.26	-1	69
CCOC(=O)c1cc(-c2ccccc2)sc1NC(=O)CC	-1	/	/	-0.11	-18	/
Cc1n[nH]c(C)c1S(=O)(=O)N1CCCC(C(=O)NCc2ccccc2Cl)C1 (stereo unspecified)	-3	3	/	-0.08	-1	/
O=C(Nc1ccon1)c1cc2c(s1)CCCC2	4.8*	2	-25	0.05	0	26
SMILES	MRP-1 activ	MRP resist rev	sEH activator	sdo1 growth	Phagocyt inh	sEH inh
CCCCNC(=O)CCSc1ccc(C)cc1	-3	/	/	2.9	-7	/
COc1ccc(N2C(=O)CCC(C(=O)O)C2c2ccc(F)cc2)cc1 (stereo unspecified)	1	13	5	-0.34	/	-5
CNC[C@H](O)c1cccc(O)c1	-1	-2	/	1.2	/	/
C=CCn1c(C)cc(C(=O)COC(=O)CNC(=O)c2ccccc2)c1C	-2	/	/	0.81	-4	/
Cc1ccc(N2C(N)=C(C#N)C(c3cccnc3)C3=C2CCCC3=O)cc1 (stereo unspecified)	-4	-2	2	-0.69	-4	-4
CC(/C=C1\SC(=S)N(CCCC(=O)Nc2ccc(C(=O)O)cc2)C1=O)=C\c1ccccc1	13*	/	/	-0.13	-7	/
